The campaign covered roughly 1,200 compounds. About 970 (81%) were called active. No rule for the calls is given here. The set was probably picked from earlier hits. Only a sample is shown. A call without a number means that no potency is given here. Potency and affinity values are given separately.
What follows are compounds tested against Transforming acidic coiled-coil-containing protein 3 (Homo sapiens) (UniProt Q9Y6A5) (assay: inhibition of ARNT PAS-B/TACC3 complex formation – biochemical, AlphaScreen, cherry-picked samples, confirmation (AID 651703;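 also: TACC3 partner is the GST-tagged E629A mutant dimer; hits lower the signal meaning they disrupt ARNT binding to TACC3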)). Details: AlphaScreen His-ARNT PAS-B / GST-TACC3 binding, luminescence; series mostly up to 68 µM.

SMILES | outcome
Clc1ccc(SCc2cc(N3CCOCC3)nc(-c3ccccn3)n2)cc1 | inactive
CCOc1cc(/C=N/Nc2ncc(C)c(=O)[nH]2)ccc1O | inactive
O=C1C2CCCCN2C(=O)N1CCCCN1CCN(c2cccc(Br)c2)CC1 (stereo not given) | inactive
O=C(CCC(=O)c1cccs1)OCc1nnc(-c2ccccc2)o1 | inactive
CCc1c(C)nc(Nc2nc(C)c3ccc(OC)cc3n2)[nH]c1=O | inactive
CCN(C(=O)CSc1nccn1C)c1cccc2ccccc12 | inactive
COc1cc2c(cc1OC)C(Cc1ccccc1[N+](=O)[O-])=NCC2 | inactive
O=C(Nc1nnc(-c2ccccc2)s1)c1cc(-c2ccccc2)on1 | inactive
CCSc1nnc(NC(=O)C2CCCCC2C(=O)O)s1 (stereo not given) | inactive
CC(C)NC(=O)Nc1cccc2c1O[C@H](CN(C)C(=O)Nc1ccc(C(F)(F)F)cc1)[C@@H](C)CN([C@@H](C)CO)C2=O | inactive
C[C@H]1CN([C@@H](C)CO)C(=O)Cc2cc(NC(=O)Nc3cccc4ccccc34)ccc2O[C@H]1CN(C)CC1CCCCC1 | inactive
C[C@@H]1CN([C@@H](C)CO)C(=O)c2cc(NC(=O)C3CC3)ccc2O[C@H]1CN(C)C(=O)Nc1ccc(F)cc1 | inactive
C[C@H](CO)N1C[C@H](C)[C@@H](CN(C)C(=O)Nc2ccc3c(c2)OCO3)Oc2ccc(NC(=O)CCN3CCOCC3)cc2CC1=O | inactive
C[C@@H]1CN([C@H](C)CO)C(=O)Cc2cc(NC(=O)Nc3cccc4ccccc34)ccc2O[C@@H]1CN(C)Cc1ccc(C(=O)O)cc1 | inactive
COCCCN=Cc1c(-c2ccccc2)[nH]n(-c2nc3ccccc3s2)c1=O | inactive
COc1ccc(-c2[nH]ncc2/C=N\NC(=O)c2cccs2)cc1OC | inactive
CCOc1ccc(Cl)cc1C(c1c(C)[nH][nH]c1=O)c1c(C)[nH][nH]c1=O | inactive
C#CCOc1ccc(OC)cc1C(c1c(C)[nH][nH]c1=O)c1c(C)[nH][nH]c1=O | inactive
CCCN(C)C[C@@H]1Oc2ncc(C#CCC(C)C)cc2C(=O)N([C@@H](C)CO)C[C@H]1C | inactive
O=C(O)c1ccccc1-c1ccccc1C(=O)Nc1ccc2c(c1)[nH]c(=O)c1ccccc12 | inactive

SMILES | outcome
O=C(Nc1nc2ccccc2s1)c1cc(-c2ccccc2)on1 | inactive
Cc1onc(-c2c(Cl)cccc2Cl)c1C(=O)Nc1ccc(N2CCOCC2)cc1 | inactive
Cc1ccc(C(=O)Oc2ccc(/C=C3\C(=N)N4N=C(N5CCOCC5)SC4=NC3=O)cc2)cc1 | inactive
O=C1CCN(Cc2ccccc2)C=C1c1ccc(C(F)(F)F)cc1 | inactive
Cc1cccc(Oc2nc(-c3ccccn3)nc3ccccc23)c1 | inactive
Nc1cc2cccnc2cc1Cl | inactive
O=C(C[C@H]1C=C[C@@H](NC(=O)Nc2ccc3c(c2)OCO3)[C@H](CO)O1)NCc1ccc(Cl)cc1 | inactive
N#CC1=C(N)Oc2n[nH]c(-c3ccccn3)c2C1c1c(F)cccc1Cl (stereo not given) | inactive
CCN(CC)C(=O)[C@H]1C[C@H](CC(=O)NCc2ccc(OC)c(OC)c2)C(=O)N2CCc3c([nH]c4ccc(Cl)cc34)[C@]12C | inactive
CN1CCN(S(=O)(=O)c2cccc(C(=O)Nc3sccc3C(N)=O)c2)CC1 | inactive
O=C(NCC1CCCCC1)c1cc(-c2ccccc2)on1 | inactive
COC(=O)c1sc(N)c(C(=O)OC)c1Cn1ncc(Cl)c(Cl)c1=O | inactive
Cc1ccccc1CNC(=O)c1cc(-c2ccccc2)on1 | inactive
CC1=NN(c2ccccc2C)C(=O)C1 | inactive
COc1cc(NC(=O)C(=O)Nc2ccc3nc4n(c(=O)c3c2)CCCCC4)cc(OC)c1OC | inactive
CN(C)c1ccc2c(c1)[C@@H]1C[C@@H](CC(=O)N3CCOCC3)O[C@@H](CO)[C@@H]1O2 | inactive
O=C(C[C@H]1C[C@H]2c3cc(NC(=O)NC4CCCCC4)ccc3O[C@H]2[C@H](CO)O1)NCc1ccccc1 | inactive
Clc1nssc1=Nc1nncs1 | inactive
COCCNC(=O)C[C@@H]1C[C@H]2c3cc(NC(=O)C4CCOCC4)ccc3O[C@H]2[C@H](CO)O1 | inactive
COc1ccccc1OCc1nc(C#N)c(NCCCn2ccnc2)o1 | inactive

SMILES | outcome
Cc1coc2c(C)c3oc(=O)c(CCC(=O)N[C@@H](C)C(=O)N[C@@H](Cc4ccccc4)C(=O)O)c(C)c3cc12 | inactive
Cc1c(CC(=O)NCCCCCC(=O)O)c(=O)oc2cc3occ(-c4ccccc4)c3cc12 | inactive
Cc1c(CCC(=O)O)c(=O)oc2c(C)c3occ(-c4ccc(Cl)cc4)c3cc12 | inactive
COc1ccc(N(C(C)=O)c2nc3ccccc3[nH]2)cc1 | inactive
Cc1cc(C)n(S(=O)(=O)c2ccc(Cl)cc2)n1 | inactive
O=C(CCc1ccccc1)Nc1nnc(-c2ccccn2)o1 | inactive
CC(=O)Nc1ccc2nc3ccccc3nc2c1 | inactive
Cc1ccc(NC(=O)c2cc(-c3ccccc3)on2)cn1 | inactive
Cc1ccc(C2CCN(C(=S)Nc3cccc(C)c3)C2)cc1 (stereo not given) | inactive
CO[C@@H]1CN(C)C(=O)c2cc(NC(=O)c3ccccc3)ccc2OC[C@@H](C)N(C(=O)C2CC2)C[C@H]1C | inactive
CO[C@H]1CN(C)C(=O)c2cc(NC(=O)NC3CCCCC3)ccc2OC[C@H](C)N(CC2CC2)C[C@@H]1C | inactive
CCCNC(=O)Nc1ccc2c(c1)OC[C@H](C)N(C(=O)c1ccccc1F)C[C@@H](C)[C@@H](OC)CN(C)C2=O | inactive
O=C(Nc1ccc2ccccc2n1)c1cc(-c2ccccc2)on1 | inactive
Cc1cccc(NC(=O)c2cc(-c3ccccc3)on2)n1 | inactive
CN1/C(=N\O)c2cccc3cccc1c23 | inactive
O=C(C[C@@H]1C[C@@H]2c3cc(NC(=O)C4CCOCC4)ccc3O[C@@H]2[C@H](CO)O1)NCc1cccnc1 | inactive
CC(C)NC(=O)N1[C@H](CO)[C@@H]2c3ccccc3NC[C@@H]21 | inactive
O=C(Nc1ncc(-c2ccccc2)o1)c1cc(-c2ccccc2)on1 | inactive
COC(=O)C[C@@H]1C[C@H]2c3cc(N(C)C)ccc3O[C@H]2[C@@H](CO)O1 | inactive
COc1ccc(OC)c(NC(=O)COC(=O)Cn2nnc(-c3ccccc3)n2)c1 | inactive
